The list is not random: actives were taken first. Their share in the collection is about 4.7%.
tim10-1 inh = growth inhibitors of tim10-1 mutant yeast, primary screen, luminescence, uHTS; AID 463190, 2010; 2.2% of 330,000 active; S. cerevisiae tim10-1 ts strain growth, BacTiter-Glo, 24 h; inhibition, % at 20 µM;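 active = inhibition of at least 40%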;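 note: mutant grown at 25 °C; 0% = DMSO wells with yeast and 100% = wells holding no yeast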
ATG4B inhibitor = ATG4B protease inhibitors, primary screen, biochemical, fluorescence, uHTS | Cysteine protease ATG4B (Homo sapiens), Q9Y4P1 | ATG4B cleavage of LC3-PLA2, NBD-HPC fluorescence, 1 h | inhibition, % at 8.33 µM | 0.51% of 340,000 active; in the data active = inhibition above about 40%
Target sequence (Q9Y4P1 whole entry, looked up): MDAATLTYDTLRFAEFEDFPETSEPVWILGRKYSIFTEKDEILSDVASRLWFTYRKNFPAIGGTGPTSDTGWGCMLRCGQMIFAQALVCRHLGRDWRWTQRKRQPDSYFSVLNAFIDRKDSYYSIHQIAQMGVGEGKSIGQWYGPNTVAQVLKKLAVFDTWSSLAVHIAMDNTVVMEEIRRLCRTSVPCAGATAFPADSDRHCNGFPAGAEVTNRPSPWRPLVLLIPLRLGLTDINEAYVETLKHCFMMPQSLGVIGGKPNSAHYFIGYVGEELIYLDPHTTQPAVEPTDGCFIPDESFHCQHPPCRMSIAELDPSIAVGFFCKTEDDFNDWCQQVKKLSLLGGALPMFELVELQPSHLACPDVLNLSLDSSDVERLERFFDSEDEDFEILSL
tim23-1 inh = growth inhibitors of tim23-1 mutant yeast, primary screen, luminescence, uHTS; S. cerevisiae tim23-1 growth, BacTiter-Glo luminescence, 24 h; inhibition, % at 20 µM; 1.3% of 330,000 active;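 active = growth inhibition of the mutant yeast at or above 50%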;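 note: temperature-sensitive mutant grown at 25 °C; plate controls were DMSO-treated mutant yeast for no effect and medium wells lacking yeast for full effect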
TIM10 inh = growth inhibitors of isogenic TIM10 control yeast, primary screen, counter-screen for tim10-1 yeast inhibitor project, luminescence, uHTS; S. cerevisiae TIM10 strain growth, BacTiter-Glo luminescence, 24 h; 1.4% of 330,000 active; inhibition, % at 10 µM;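 active = inhibition of 40% or more at the single tested concentration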;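 note: wild-type TIM10 isogenic control strain grown at permissive 25 °C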
SKKanGAS inh = S. pyogenes SKKanGAS growth inhibitors in kanamycin, primary screen, streptokinase expression inhibitor project, SKKanGAS strain, BacTiter-Glo luminescence; 6 h; inhibition, % at 7.5 µM; 1.3% of 300,000 active; AID 1662, 2009;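 active = mean replicate score, as percent of positive control median, at least 50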;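 note: strain carries kanamycin resistance gene driven by streptokinase promoter and grows in 40 µg/ml kanamycin; loss of luminescence reflects streptokinase promoter inhibition or plain growth inhibition; 0% = median of DMSO wells and 100% = positive control at its reference dose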
PfHsp90 set2 = growth inhibition of PfHsp90-expressing yeast, primary screen, antimalarial PfHsp90 inhibitor project, S. cerevisiae, BacTiter-Glo luminescence, single point, set 2; BacTiter-Glo ATP, 48 h; yeast lacking PDR1 and PDR3 efflux regulators; inhibition, % at 9.4 µM; 0.32% of 310,000 active;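 active = every replicate shows inhibition above about 80%, whatever the replicate mean, limit read from the data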;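 note: 0% = DMSO neutral controls and 100% = 20 µM radicicol positive controls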
tim10-1 confirm = growth inhibitors of tim10-1 mutant yeast, confirmation, single concentration, luminescence, S. cerevisiae | shares compounds with tim10-1 inh | S. cerevisiae tim10-1 ts strain growth, BacTiter-Glo, 24 h | inhibition, % at 20 µM | 56% of 7,400 active;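 active = inhibition of yeast growth at or above a set limit in either of two repeat tests at 20 µM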;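 note: tim10-1 mutant grown at permissive 25 °C to find synthetic lethal compounds; 0% = DMSO yeast wells and 100% = medium wells without yeast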
* = called active by the depositor; · = not tested or not shown.

SMILES	tim10-1 inh	ATG4B inhibitor	tim23-1 inh	TIM10 inh	SKKanGAS inh	PfHsp90 set2	tim10-1 confirm
COc1ccc(C/C(=N\OC(C)=O)c2ccc(OC)cc2)cc1	46*	1	26	7	3	-12	45*
CN1CCN(c2ccccc2/C=C2/C(=O)Nc3ccccc32)CC1	18	3	20	-11	0	-4	·
Cc1nnc(SCC(=O)NCc2ccccc2Cl)n(N)c1=O	7	4	6	9	1	1	·
CCOC(=O)[C@@H]1[C@H]2COc3ccc(Br)cc3[C@@H]2N2C(=O)N(c3ccccc3)C(=O)[C@@]12C	31	-3	44	18	5	4	·
O=C(c1ccc([N+](=O)[O-])o1)N1CCOCC1	-3	-9	24	8	2	-9	·
COc1ccc(C(C)NC(=S)NCc2ccc(F)cc2)cc1OC (stereo not given)	-2	10	-21	-3	1	6	·
COc1ccc(OC)c(N=c2ssnc2Cl)c1	47*	-14	25	12	1	·	32*
CCOC(=O)C1CCN(C2=NC(=O)/C(=C/c3ccc(OC)c(OC)c3)S2)CC1	31	-10	20	10	0	-3	·
COc1ccc(-n2nc(C(=O)Nc3ccc(OC)c(OC)c3)c3c4ccccc4n(C)c3c2=O)cc1	41*	-9	5	17	10	-85	-1
COc1ccc(C(=O)OCC(=O)Nc2cc(C)on2)c(OC)c1OC	85*	-10	7	-3	1	1	-7
COC(=O)C1=NN(c2ccccc2OC)C2C(=O)N(c3ccccc3OC)C(=O)C12 (stereo not given)	-14	-1	0	-6	2	5	·
O=C(c1ccc(CSc2ccccc2)cc1)N1CCN(c2ccccc2)CC1	45*	1	32	7	7	-16	40*
O=S(=O)(c1ccc(Cl)cc1)N1CCC2(CC1)OCCN2S(=O)(=O)c1cccs1	48*	6	27	-3	7	-8	29*
N#Cc1ccc(-c2csc(NNC(=O)c3ccc(Br)cc3)n2)cc1	-6	-26	9	2	24	-6	·
Cc1cccc(-n2ncc3c(NCc4cccnc4)ncnc32)c1	-3	1	-14	4	-8	-7	·
CNc1sc(C(=O)c2ccc(F)cc2)c(N)c1-c1nc2ccccc2s1	41*	4	42	35	-9	-10	23
COCCCN(C(=O)c1ccc(-c2ccc(C(C)=O)cc2)o1)c1c(N)n(CC(C)C)c(=O)[nH]c1=O	·	-13	·	·	·	12	·
COc1ccc(C(=O)N2CCCC(CO)(Cc3ccccc3C)C2)o1 (stereo not given)	48*	14	19	9	2	-9	25
Cc1ccc(-n2cccc2/C=C2\C(=N)N3N=C(C(C)C)SC3=NC2=O)cc1	42*	13	46	20	43	-65	26
CCCCNc1c(-c2ccc(OC)c(Sc3ccc(OC)cc3)c2)nc2cnccn12	6	11	26	-3	·	22	·
CCCC(=O)Nc1cc(C)c(NC(=O)C23CC4CC(CC(C4)C2)C3)cn1	42*	-7	24	36	3	4	32*
Cc1nc2c(C(=O)N3CCN(C)CC3)cnn2c(C)c1Cc1ccc(Cl)cc1	13	-7	10	11	-5	·	·
COC(=O)c1ccc(-n2nc(C(F)(F)F)c3c2-c2ccoc2CC3)cc1	41*	-13	30	20	4	-25	26
CC1=CC(C)(C)N(C)C(=O)N1c1ccc(Cl)cc1	4	-9	11	-2	-3	4	·
COc1ccc(CCNS(=O)(=O)c2ccccc2[N+](=O)[O-])cc1OC	15	-5	1	6	3	12	·
SMILES	tim10-1 inh	ATG4B inhibitor	tim23-1 inh	TIM10 inh	SKKanGAS inh	PfHsp90 set2	tim10-1 confirm
CCc1c(C)[nH]n(-c2nc(-c3ccccc3)cs2)c1=O	50*	-8	33	18	-2	21	31*
COc1ccc(/C=N/NC(=O)CCn2c3ccccc3c3ccccc32)cc1O	45*	-24	43	33	16	0	16
C=CCn1nc([N+](=O)[O-])nc1Sc1cccc2cccnc12	52*	0	41	16	-6	3	37*
COc1ccc(NC(=O)Nc2cccc3c2O[C@H](CN(C)S(=O)(=O)c2ccc(OC)cc2)[C@@H](C)CN([C@H](C)CO)C3=O)cc1	-4	·	2	5	·	-27	·
Cc1cc(OCc2cc(C(=O)N(C)C(C)c3ccccn3)no2)cc(C)c1Cl (stereo not given)	41*	21	27	14	5	-15	12
COc1ccc(/C=N/Nc2nc(C)cc(-c3ccccc3)n2)c(OC)c1	5	-8	17	16	4	2	·
Cc1noc(C)c1C(=O)N1CCN(Cc2ccc3c(c2)OCO3)CC1	-9	6	16	-5	-4	9	·
Cc1ccc(S(=O)(=O)NCC(=O)NC2CCCC2)cc1	·	8	·	·	3	10	·
COc1ccc(/C=C/C(=O)c2ccccc2)c(OC)c1	44*	0	20	22	-12	5	25
[O-][n+]1onc2c1CCc1nnc(-c3ccccc3)cc1-2	11	-6	-2	-1	-6	·	·
N#Cc1ccc(N2Cc3ccccc3C2=NC(=O)c2cccs2)cc1	51*	3	40	21	0	1	39*
COc1ccc(C(=O)C[n+]2ccccc2/C=N/O)cc1	12	-1	15	-3	-6	-3	·
Cc1cc(-c2ccc(C)c(S(=O)(=O)N3CCN(c4ccccn4)CC3)c2)on1	42*	16	39	18	-2	-4	32*
COc1cc(C(C#N)N2N=C(c3ccccc3)CC2c2ccccc2)ccc1O (stereo not given)	43*	-1	37	22	5	19	19
CCOC(=O)C1(S(=O)(=O)c2ccc(Cl)cc2)CCN(Cc2ccc(C)cc2)CC1	50*	-12	45	28	2	-6	28
CN(C)CCCn1c(NCc2ccc3c(c2)OCO3)nc2ccccc21	-9	9	-8	-9	2	-9	·
N#Cc1ccc(C#Cc2ccc3oc4ccccc4c(=O)c3c2)cc1	-3	0	-4	-1	·	-16	·
COc1ccc(N2CCN(C(=O)CSc3nnc(-c4cc5ccccc5cc4O)n3C)CC2)cc1	45*	-20	33	22	-3	0	19
